# Results published in PubChem BioAssay (Tox21).
# Records with an inconclusive call do not appear. A call without a number means that no potency is given here. Values without a mark were called inactive. The source made the active and inactive calls. Unless noted, calls come from the whole dose curve; as a rule, active = well fitted curve in the direction sought with a large enough effect in the repeat runs; inconclusive = weak or mixed curves; inactive = no such curve, though single readings can be large; an effect the other way counts as inactive or inconclusive.
# Tests used:
# [1] = qHTS assay to identify aromatase inhibitors - cell viability counter screen (AID 743084);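 note: cells stimulated with testosterone during compound exposure; nearly all actives have a fitted effect of over 55% in size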; note: potency is the fitted concentration of half-maximal effect
# [2] = target: Peroxisome proliferator-activated receptor gamma (Homo sapiens) (UniProt P37231); test: qHTS assay to identify small molecule agonists of the peroxisome proliferator-activated receptor gamma (PPARg) signaling pathway (AID 743094; active = well fitted activation curve with a large enough effect in the signal ratio in the repeat runs, not every such curve was filed as active; the % refers to the signal ratio)
# Sequence of Peroxisome proliferator-activated receptor gamma (Homo sapiens) (P37231 whole entry, looked up): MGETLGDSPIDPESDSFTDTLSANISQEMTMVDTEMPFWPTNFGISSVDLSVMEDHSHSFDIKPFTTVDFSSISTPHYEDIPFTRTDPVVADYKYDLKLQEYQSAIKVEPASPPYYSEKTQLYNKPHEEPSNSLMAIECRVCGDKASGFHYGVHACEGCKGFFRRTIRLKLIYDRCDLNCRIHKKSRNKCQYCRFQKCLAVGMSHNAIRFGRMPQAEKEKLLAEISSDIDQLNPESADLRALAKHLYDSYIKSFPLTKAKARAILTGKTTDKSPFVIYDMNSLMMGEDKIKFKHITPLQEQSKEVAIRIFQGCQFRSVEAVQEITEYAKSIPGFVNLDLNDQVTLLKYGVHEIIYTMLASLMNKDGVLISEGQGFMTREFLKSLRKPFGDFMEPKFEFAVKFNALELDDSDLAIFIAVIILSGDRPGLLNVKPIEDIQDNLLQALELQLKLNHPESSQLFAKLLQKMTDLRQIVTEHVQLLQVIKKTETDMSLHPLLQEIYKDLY
# Outline: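 Compounds dissolved in DMSO were added to PPARg UAS-bla HEK293H cells for 17 h at 37C, and reporter expression was quantified by fluorescence intensity after 1 h with LiveBLAzer B/G FRET substrate.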
# [3] = qHTS assay to identify small molecule phospholipidosis (PLD) inducers (AID 1259344; active = well fitted curve in the direction sought with a large enough effect; an effect the other way counts as inactive or inconclusive)
# Outline: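 Fluorescent phospholipid staining (LipidTOX Red) measured by automated microscopy in fixed HepG2 cells after 24 h treatment; nuclei counterstained with Hoechst 33342; amiodarone as reference inducer.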
# [4] = target: Nuclear receptor subfamily 1 group I member 2 (Rattus norvegicus) (UniProt Q9R1A7); test: Rat pregnane X receptor (rPXR) activation by small molecules, qHTS assay (AID 1346983); conditions: rPXR luciferase reporter cells, One-Glo luminescence, 24 h; max activation: hits give high values; note: nearly all actives have a fitted effect of over 20% in size; note: potency is the fitted concentration of half-maximal effect
# Sequence of Nuclear receptor subfamily 1 group I member 2 (Rattus norvegicus) (Q9R1A7 whole entry, looked up): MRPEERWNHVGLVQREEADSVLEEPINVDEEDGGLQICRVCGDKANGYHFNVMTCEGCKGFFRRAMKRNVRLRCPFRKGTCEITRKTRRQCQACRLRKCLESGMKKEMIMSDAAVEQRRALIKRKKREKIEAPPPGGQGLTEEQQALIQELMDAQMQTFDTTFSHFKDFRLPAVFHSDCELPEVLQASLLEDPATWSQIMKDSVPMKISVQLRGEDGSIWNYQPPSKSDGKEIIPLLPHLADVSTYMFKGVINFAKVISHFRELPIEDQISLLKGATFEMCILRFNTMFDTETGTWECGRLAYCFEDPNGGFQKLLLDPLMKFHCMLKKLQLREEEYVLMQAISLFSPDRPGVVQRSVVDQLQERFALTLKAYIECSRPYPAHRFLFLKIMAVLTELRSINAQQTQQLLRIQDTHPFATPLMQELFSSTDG
# Outline: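 Luminescent readout (One-Glo luciferase, 30 min room temperature) followed 24 hr compound treatment at 37 C of rPXR cells plated 2,000 per well and preincubated 5hr; qHTS format with compounds delivered in DMSO.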
# [5] = target: Nuclear receptor subfamily 1 group I member 2 (Homo sapiens) (UniProt O75469); test: CYP3A4 induction through human pregnane X receptor (PXR) by small molecules, qHTS assay (AID 1346984); note: nearly all actives have a fitted effect of over 40% in size; note: potency is the fitted concentration of half-maximal effect
# Outline: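 Readings come from a luciferase reporter: DPX-2 cells, which are HepG2 cotransfected with PXR and a CYP3A4-promoter construct, were exposed to test compounds for 24 h at 37C before One-Glo detection.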
# [6] = target: Nuclear receptor subfamily 1 group I member 2 (Homo sapiens) (UniProt O75469); test: Human pregnane X receptor (PXR) activation by small molecules, qHTS assay (AID 1346985); note: nearly all actives have a fitted effect of over 40% in size
# Outline: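 DPX-2 cells (HepG2 co-transfected with a PXR response element and a CYP3A4-promoter luciferase construct) were seeded at 2,000 per well, rested 5 hr at 37C, then exposed to DMSO-dissolved compounds for 24 hr. Activation was read as luciferase luminescence.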
# [7] = qHTS assay to identify small molecule that activate the aryl hydrocarbon receptor (AhR) signaling pathway - cell viability counter screen (AID 743086); note: nearly all actives have a fitted effect of over 45% in size; note: potency is the fitted concentration of half-maximal effect
# Outline: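 Cytotoxicity counter screen: CellTiter-Fluor signal (30 min, 37 C) in 4000 HepG2 cells/well carrying the DRE-luciferase reporter, following 24 h compound exposure at 37 C.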
# [8] = target: Aryl hydrocarbon receptor (Homo sapiens) (UniProt P35869); test: qHTS assay to identify small molecule that activate the aryl hydrocarbon receptor (AhR) signaling pathway (AID 743085); note: nearly all actives have a fitted effect of over 15% in size; note: potency is the fitted concentration of half-maximal effect;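 for activation: HG2L7.5c1 human HepG2 liver cells with stably integrated DRE-driven firefly reporter; series mostly up to about 70 µM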
# Sequence of Aryl hydrocarbon receptor (Homo sapiens) (P35869 whole entry, looked up): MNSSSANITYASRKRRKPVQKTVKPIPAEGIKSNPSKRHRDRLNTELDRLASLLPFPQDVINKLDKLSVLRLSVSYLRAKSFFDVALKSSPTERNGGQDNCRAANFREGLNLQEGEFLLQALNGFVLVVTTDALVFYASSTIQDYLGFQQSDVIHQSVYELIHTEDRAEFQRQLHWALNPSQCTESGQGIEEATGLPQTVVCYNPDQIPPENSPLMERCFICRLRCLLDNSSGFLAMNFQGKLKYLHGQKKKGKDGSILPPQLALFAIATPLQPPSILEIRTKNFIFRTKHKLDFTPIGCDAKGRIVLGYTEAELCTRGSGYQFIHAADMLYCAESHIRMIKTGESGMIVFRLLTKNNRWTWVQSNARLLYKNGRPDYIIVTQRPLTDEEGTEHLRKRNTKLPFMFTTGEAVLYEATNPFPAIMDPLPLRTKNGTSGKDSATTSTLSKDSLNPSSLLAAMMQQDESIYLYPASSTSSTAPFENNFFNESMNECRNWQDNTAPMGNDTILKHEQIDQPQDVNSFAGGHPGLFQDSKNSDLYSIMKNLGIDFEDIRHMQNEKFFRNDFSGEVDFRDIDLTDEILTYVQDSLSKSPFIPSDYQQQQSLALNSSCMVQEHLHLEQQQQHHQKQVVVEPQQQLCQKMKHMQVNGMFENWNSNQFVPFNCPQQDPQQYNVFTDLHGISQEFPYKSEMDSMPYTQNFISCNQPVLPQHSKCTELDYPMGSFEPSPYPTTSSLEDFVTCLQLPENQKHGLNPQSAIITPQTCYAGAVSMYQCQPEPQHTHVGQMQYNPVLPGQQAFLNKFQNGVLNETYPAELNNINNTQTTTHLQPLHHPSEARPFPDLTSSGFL
# Outline: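 24 h compound exposure, 37C, HepG2-derived HG2L7.5c1 cells with DRE-responsive luciferase. Readouts: fluorescence viability, then luminescence at room temperature after 30 min.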
SMILES,Potency [1],Potency [2],Potency [3],max activation [4] [%],Potency [5],Potency [6],Potency [7],Potency [8],Potency [4]
CCOC(=O)c1c[nH]c2cc(OCC(C)C)c(OCC(C)C)cc2c1=O,inactive,inactive,inactive,-0.745,inactive,inactive,–,–,–
C=Cc1c(C)c2cc3nc(cc4[nH]c(cc5nc(cc1[nH]2)C(C)=C5CCC(=O)OC)c(CCC(=O)O)c4C)[C@@]1(C)C3=CC=C(C(=O)OC)[C@H]1C(=O)OC,–,inactive,inactive,-3.53,inactive,inactive,inactive,–,–
Cc1cc2nc3c(=O)[nH]c(=O)nc-3n(C[C@H](O)[C@H](O)[C@H](O)COP(=O)(O)OP(=O)(O)OC[C@H]3O[C@@H](n4cnc5c(N)ncnc54)[C@H](O)[C@@H]3O)c2cc1C,–,–,inactive,-0.0695,inactive,inactive,–,inactive,–
Nc1ncnc2c1ncn2[C@@H]1O[C@H](COP(=O)(O)OP(=O)(O)OP(=O)(O)O)[C@@H](O)[C@H]1O,–,inactive,inactive,2.22,inactive,inactive,inactive,inactive,–
CCOc1cc(-c2nccc3cc(OC)c(OC)cc23)cc(OCC)c1OCC,29.8 µM (active),–,inactive,5.49,inactive,–,21.1 µM (active),2.11 µM (active),–
C[C@H]1[C@@H](OC(=O)CCC(=O)O)O[C@@H]2OC3(C)CC[C@H]4[C@H](C)CC[C@@H]1[C@@]24OO3,–,–,inactive,-13.4,inactive,inactive,–,inactive,–
FC(F)(F)C(F)(F)C(F)(F)C(F)(F)C(F)(F)C(F)(F)F,inactive,–,inactive,-1.09,inactive,–,inactive,inactive,–
NC(Cc1ccccc1)C(=O)O (stereo not drawn),inactive,inactive,inactive,14.8,inactive,inactive,–,–,–
CC(CCc1ccc(O)cc1)NCC(O)c1ccc(O)cc1 (stereo not drawn),–,inactive,inactive,-0.789,inactive,inactive,inactive,inactive,–
COc1cc2c(cc1OC)[C@@H](c1ccccc1)CN(C)CC2,inactive,inactive,inactive,1.99,inactive,–,inactive,inactive,–
CNC(=O)c1c(I)c(C(=O)NCC(=O)Nc2c(I)c(C(=O)O)c(I)c(C(=O)NCCO)c2I)c(I)c(N(C)C(C)=O)c1I,–,–,inactive,-3.62,inactive,–,inactive,–,–
CC(C)[C@@H](N)C(=O)O,inactive,inactive,inactive,2.42,inactive,–,inactive,inactive,–
CC1CCC(NC(=O)N(CCCl)N=O)CC1 (stereo not drawn),inactive,inactive,inactive,–,inactive,–,inactive,–,5.01 µM (active)
CC[C@H](C)[C@@H]1NC(=O)[C@H](Cc2ccc(O)cc2)NC(=O)[C@@H](N)CSSC[C@@H](C(=O)N2CCC[C@H]2C(=O)N[C@@H](CC(C)C)C(=O)NCC(N)=O)NC(=O)[C@H](CC(N)=O)NC(=O)[C@H](CCC(N)=O)NC1=O,inactive,inactive,inactive,0.0402,inactive,–,inactive,inactive,–
C[C@@H]1C[C@H]2[C@@H]3CCC4=CC(=O)C=C[C@]4(C)[C@@]3(F)[C@@H](O)C[C@]2(C)[C@@]1(O)C(=O)COC(=O)c1cccc(S(=O)(=O)O)c1,inactive,inactive,inactive,–,inactive,–,inactive,–,10 µM (active)
NS(=O)(=O)c1cc2c(cc1Cl)NC(Cc1ccccc1)NS2(=O)=O (stereo not drawn),inactive,inactive,inactive,-1.36,inactive,–,inactive,inactive,–
O=C1C(=O)c2ncccc2-c2cccnc21,inactive,inactive,inactive,-3.81,inactive,–,–,6.68 µM (active),–
CCN(CC)CCC(=O)N1c2ccccc2Sc2ccc(C(F)(F)F)cc21,inactive,inactive,inactive,-1.59,1 µM (active),–,–,inactive,–
OC[C@@H](O)C(O)[C@H](O)CO,inactive,inactive,inactive,-1.82,inactive,–,inactive,–,–
COC(=O)[C@H]1[C@H]2C[C@@H]3c4[nH]c5cc(OC)ccc5c4CCN3C[C@H]2C[C@H](OC)[C@@H]1OC,inactive,–,inactive,6.76,inactive,–,inactive,–,–
CC(Oc1ccccc1)C(=O)N[C@@H]1C(=O)N2[C@@H]1SC(C)(C)[C@@H]2C(=O)O (stereo partly drawn),inactive,inactive,inactive,-1.33,inactive,–,inactive,inactive,–
CN1c2cc(O)c(N=NC(N)=O)cc2CC1S(=O)(=O)O (stereo not drawn),–,inactive,inactive,0.153,inactive,–,–,inactive,–
